High-throughput results deposited in PubChem BioAssay by Broad Institute.
An excerpt weighted towards active compounds, which were near 6.8% of everything screened.
C diff HTS – C. difficile growth inhibition; Clostridium difficile clinical isolate growth, OD600, 24 h; active compounds read low; growth activity, negative = inhibition, % at 16 µg/mL (by protocol); actives 0.25% (n = 86,000);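 active means mean growth activity at or below -80% and every replicate also at or below -80%; inconclusive means mean at or below -80% but some replicate above -80%; inactive means mean growth activity above -80%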;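 further: 0% = DMSO wells and -100% = levofloxacin 16 µg/mL wells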
T cruzi growth-1 – blocks T. cruzi growth in NIH3T3 culture | inhibition, % at 8.34 µM | T. cruzi beta-gal in NIH3T3, GalScreen luminescence, 90 h | actives 5.9% (n = 77,000);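 active means mean inhibition above about 93%, with at least 55% of replicates each passing it, limit read from the data, passing the limit was not always enough; inconclusive means only one of those two conditions holds; inactive means neither condition holds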
Pf Dd2 inh – blocks growth of Plasmodium falciparum Dd2 parasites. activity change, % at 10 µM. actives 2.3% (n = 94,000). AID 1159554. P. falciparum Dd2 growth, SYBR Green, 72 h; active compounds read low; in the data active means activity change below about -80%; inconclusive means no clear call, values can overlap the other calls
T cruzi growth-2 – Trypanosoma cruzi proliferation inhibition; shares compounds with T cruzi growth-1; T. cruzi beta-gal in NIH3T3, GalScreen luminescence, 90 h; inhibition, % at 8.35 µM; actives 72% (n = 5,600);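 active means mean replicate inhibition above about 95% and at least 55% of replicates individually reaching it, limit read from the data; inconclusive means only one of the two criteria is met; inactive means neither criterion is met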
T cruzi growth-3 – blocks T. cruzi growth in NIH3T3 host cells | shares compounds with T cruzi growth-1 | T. cruzi beta-gal in NIH3T3, GalScreen luminescence, 90 h | inhibition, % at 2.09 µM | actives 21% (n = 5,600);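 active means mean inhibition above about 95%, with at least 55% of replicates also reaching it, limit read from the data; inconclusive means meets just one of the two conditions; inactive means meets neither condition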;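 further: plate controls were neutral control median for no effect and positive control median for full effect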
NIH3T3 tox – kills mouse NIH/3T3 fibroblasts; actives 14% (n = 5,600); cytotoxicity (signal decrease), % at 8.35 µM; shares compounds with T cruzi growth-1; NIH/3T3 viability, CellTiter-Glo ATP luminescence, 90 h; AID 651742;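 active means mean signal decrease across replicates above about 35% based on untreated-well scatter, with enough replicates individually passing, limit read from the data; inconclusive means no rule stated though some were filed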;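 further: 0% = median of neutral control wells and 100% = median of positive control wells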
NIH3T3 tox 2 – NIH/3T3 (mouse) viability loss. shares compounds with T cruzi growth-1. NIH/3T3 viability, CellTiter-Glo ATP luminescence, 90 h. inhibition, % at 24.9 µM. actives 56% (n = 5,600);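 active means mean loss of cell viability signal at or above a set limit, and enough replicates individually reaching it; inconclusive means meets only the mean limit or only the replicate share; inactive means meets neither condition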;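 further: 0% = median of neutral control wells and 100% = median of positive control wells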
Starred values were filed as active, the others as inactive.

How did C[C@H](NC(=O)C[C@@H]1C[C@H]2c3cc(NC(=O)Nc4ccc(C(F)(F)F)cc4)ccc3O[C@H]2[C@@H](CO)O1)c1ccccc1 do in these assays?
C diff HTS: 13; T cruzi growth-1: 58; Pf Dd2 inh: 5

How did C[C@H]1CN([C@@H](C)CO)C(=O)Cc2cc(NC(=O)CCC(F)(F)F)ccc2O[C@@H]1CN(C)S(=O)(=O)c1cn(C)cn1 do in these assays?
C diff HTS: -4; T cruzi growth-1: 8; Pf Dd2 inh: 11

What do the screens show for `N#C[C@H]1[C@@H](c2ccc(/C=C/c3ccccc3)cc2)[C@@H](CO)N1C(=O)C1CC1`?
C diff HTS: 3; T cruzi growth-1: inconclusive; Pf Dd2 inh: 41; T cruzi growth-2: 106*; T cruzi growth-3: 40; NIH3T3 tox: 20; NIH3T3 tox 2: 35*

What do the screens show for `CC(=O)Nc1ccc2c(c1)C(=O)N(C)[C@@H]1CC[C@H](CC(=O)NCC3CC3)O[C@@H]1CO2`?
C diff HTS: -2; T cruzi growth-1: 26; Pf Dd2 inh: 6

How did C[C@@H]1CN([C@H](C)CO)C(=O)c2cc(NC(=O)Nc3ccc(C(F)(F)F)cc3)ccc2O[C@@H](C)CCCCO[C@@H]1CN(C)C(=O)c1ccccc1 do in these assays?
C diff HTS: 4; T cruzi growth-1: 72; Pf Dd2 inh: -68

What do the screens show for `Cc1noc(C)c1NC(=O)Nc1ccc2c(c1)C(=O)N([C@@H](C)CO)C[C@H](C)[C@@H](CN(C)Cc1ccc(Cl)c(Cl)c1)OCCCC[C@H](C)O2`?
C diff HTS: 11; T cruzi growth-1: 90; Pf Dd2 inh: -33

How did CC(C)CC#Cc1ccc2c(c1)O[C@H](CN(C)S(=O)(=O)c1cccc(F)c1)[C@H](C)CN([C@@H](C)CO)S2(=O)=O do in these assays?
C diff HTS: 7; T cruzi growth-1: 118*; Pf Dd2 inh: -54; T cruzi growth-2: 88; T cruzi growth-3: 100*; NIH3T3 tox: 13; NIH3T3 tox 2: 60*

How did C[C@@H]1CN([C@@H](C)CO)C(=O)Cc2cc(NS(=O)(=O)c3ccc(F)cc3)ccc2O[C@H]1CN(C)S(C)(=O)=O do in these assays?
C diff HTS: 2; T cruzi growth-1: 23; Pf Dd2 inh: 2

Results for C[C@@H]1CCCCO[C@@H](CN(C)C(=O)Nc2ccc3c(c2)OCO3)[C@H](C)CN([C@H](C)CO)C(=O)c2cc(NC(=O)Nc3cccc4ccccc34)ccc2O1 ?
C diff HTS: -6; Pf Dd2 inh: -12

How did C[C@H](CO)N1C[C@H](C)[C@@H](CN(C)CC2CCCCC2)OCCCC[C@H](C)Oc2ccc(NC(=O)Nc3ccc(C(F)(F)F)cc3)cc2C1=O do in these assays?
C diff HTS: -74; T cruzi growth-1: 84; Pf Dd2 inh: -41

Results for COc1cccc(-c2ccc3c(c2)O[C@@H](CN(C)C(=O)C2CCC2)[C@H](C)CN([C@@H](C)CO)S3(=O)=O)c1 ?
C diff HTS: -4; T cruzi growth-1: 110*; Pf Dd2 inh: -54; T cruzi growth-2: 97*; T cruzi growth-3: inconclusive; NIH3T3 tox: 26; NIH3T3 tox 2: 27*

Results for COc1ccc(-c2ccc([C@@H]3[C@@H](C#N)N(C(=O)NC(C)C)[C@H]3CO)cc2)cc1 ?
C diff HTS: -12; T cruzi growth-1: 34; Pf Dd2 inh: -28

Results for CC(C)CC#Cc1ccc2c(c1)O[C@H](CN(C)C(=O)c1ccccc1F)[C@H](C)CN([C@H](C)CO)S2(=O)=O ?
C diff HTS: 5; T cruzi growth-1: 105*; Pf Dd2 inh: -71; T cruzi growth-2: 105*; T cruzi growth-3: 75; NIH3T3 tox: inconclusive; NIH3T3 tox 2: 104*

What do the screens show for `C[C@@H]1CCCCO[C@H](CN(C)Cc2ccc3c(c2)OCO3)[C@H](C)CN([C@@H](C)CO)C(=O)c2cc(NC(=O)Nc3ccc4c(c3)OCO4)ccc2O1`?
T cruzi growth-1: 87; Pf Dd2 inh: -77

What do the screens show for `C[C@@H](O)C#Cc1ccc([C@H]2[C@@H](CO)N3CCCCN(C(=O)c4ccc5c(c4)OCO5)C[C@@H]23)cc1`?
C diff HTS: -3; T cruzi growth-1: 32; Pf Dd2 inh: 21

Results for CC(C)NC(=O)N1CCCCN2[C@H](CO)[C@H](c3ccc(C#CC4CC4)cc3)[C@H]2C1 ?
C diff HTS: 3; T cruzi growth-1: 110*; Pf Dd2 inh: -5; T cruzi growth-2: 113*; T cruzi growth-3: 55; NIH3T3 tox: 8; NIH3T3 tox 2: 66*

Results for C[C@H]1CCCCO[C@H](CN(C)C(=O)Nc2ccc(F)cc2)[C@@H](C)CN([C@@H](C)CO)C(=O)c2cc(NC(=O)Nc3ccccc3)ccc2O1 ?
C diff HTS: 0; T cruzi growth-1: inconclusive; Pf Dd2 inh: -51; T cruzi growth-2: 108*; T cruzi growth-3: 88; NIH3T3 tox: 15; NIH3T3 tox 2: 11

How did CCC(=O)Nc1ccc2c(c1)C(=O)N(C)C[C@H](OC)[C@H](C)CN(Cc1ccncc1)[C@@H](C)CO2 do in these assays?
T cruzi growth-1: 24; Pf Dd2 inh: 3

What do the screens show for `CC(C)CC#Cc1ccc([C@H]2[C@H](CO)N3CCCCN(S(=O)(=O)Cc4ccccc4)C[C@@H]23)cc1`?
C diff HTS: -11; T cruzi growth-1: 100*; Pf Dd2 inh: inconclusive; T cruzi growth-2: 104*; T cruzi growth-3: 92; NIH3T3 tox: 24; NIH3T3 tox 2: 107*

What do the screens show for `COc1ccc(NC(=O)Nc2ccc3c(c2)C(=O)N([C@H](C)CO)C[C@@H](C)[C@H](CN(C)Cc2ccc4c(c2)OCO4)OCCCC[C@H](C)O3)cc1`?
C diff HTS: -3; T cruzi growth-1: 42; Pf Dd2 inh: -71

How did Cc1ccc(S(=O)(=O)Nc2ccc3c(c2)C(=O)N([C@@H](C)CO)C[C@H](C)[C@@H](CN(C)S(=O)(=O)c2ccccc2)OCCCC[C@@H](C)O3)cc1 do in these assays?
C diff HTS: -6; T cruzi growth-1: 85; Pf Dd2 inh: -76

How did O=C(Nc1ccccc1F)N1CCCCN2[C@H](CO)[C@H](c3ccc(C4=CCCC4)cc3)[C@H]2C1 do in these assays?
C diff HTS: 17; T cruzi growth-1: 103*; Pf Dd2 inh: -33; T cruzi growth-2: 92; T cruzi growth-3: 68; NIH3T3 tox: 14; NIH3T3 tox 2: 103*

Results for CCNC(=O)C[C@@H]1CC[C@H]2[C@@H](COC[C@H](O)CN2Cc2ccncc2)O1 ?
C diff HTS: 25; T cruzi growth-1: -28

Results for C[C@@H]1CN([C@@H](C)CO)C(=O)c2cc(NC(=O)c3ccncc3)ccc2O[C@@H](C)CCCCO[C@H]1CN(C)S(=O)(=O)c1cccs1 ?
Pf Dd2 inh: -50

How did COCC#Cc1ccc2c(c1)O[C@H](CN(C)Cc1ccncc1)[C@@H](C)CN([C@H](C)CO)S2(=O)=O do in these assays?
C diff HTS: 0; T cruzi growth-1: 44; Pf Dd2 inh: 27
